The results in this text go back to PubChem BioAssay (NCI).

The panel holds about 83,000 compounds, 20% with a hit somewhere; the sample as a whole holds those more often.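 Cell lines were cultured in 96-well plates, exposed to a single compound concentration, and assessed for percent growth 48 hours later.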 Unmarked numbers belong to inactive results. Active and inactive are the calls of the source. Rule for the calls: active = growth percent below 10; inactive = the rest.

Among the test systems are SR leukemia; RPMI-8226 leukemia; OVCAR-8 ovarian; OVCAR-5 ovarian; OVCAR-4 ovarian; SK-OV-3 ovarian; IGROV1 ovarian; OVCAR-3 ovarian; HS 578T breast; NCI/ADR-RES ovarian; T-47D breast; BT-549 breast; MDA-MB-435 melanoma; SW-620 colon; MCF7 breast; HCT-116 colon; KM12 colon; HCC-2998 colon.
Holding throughout (assay): NCI-60 one-dose screen, 48 h (100 = growth as untreated, 0 = no growth, -100 = all killed)
Common to all, as to conditions: 10 µM unless noted

For `COc1cc(C(=O)/C=C/c2ccc3nc(-c4cc(F)cc(F)c4)sc3c2)cc(OC)c1OC`, the growth in the assay on SR leukemia is 103%; with RPMI-8226 leukemia, 90.7%; with OVCAR-8 ovarian, 104%; in the assay with OVCAR-5 ovarian, 97.1%; in the assay with OVCAR-4 ovarian, 107%; with SK-OV-3 ovarian, 94.5%. For the same compound, the growth in the assay with IGROV1 ovarian is 96.6%; in the assay with OVCAR-3 ovarian, 112%; in the assay on HS 578T breast, 93.1%; with NCI/ADR-RES ovarian, 98.7%; in the assay with T-47D breast it was 102%; in the assay on BT-549 breast, 95.3%. Moreover, the growth with MDA-MB-435 melanoma was 106%; in the assay on SW-620 colon, 104%; in the assay with MCF7 breast, 97.5%; in the assay with HCT-116 colon, 87%; with KM12 colon, 108%.
Turning to `Cn1cc(-c2cnc3ccc(NC(=O)Nc4ccc(F)c(Br)c4)cc3n2)cn1`, the growth is 34% in the assay with SR leukemia; -34.1% (active) with RPMI-8226 leukemia; 7.83% (active) with OVCAR-8 ovarian; 51.2% in the assay on OVCAR-5 ovarian; 10.7% in the assay on OVCAR-4 ovarian; 44.7% in the assay with SK-OV-3 ovarian. For the same compound, the growth with IGROV1 ovarian is 32.8%; in the assay on OVCAR-3 ovarian, 28.2%; in the assay on HS 578T breast it was 37.4%; with NCI/ADR-RES ovarian, 12.4%; with T-47D breast, -38.1% (active); in the assay with BT-549 breast, 20.5%. The growth in the assay with MDA-MB-435 melanoma is 21.5%; in the assay with SW-620 colon, 39.8%; in the assay with MCF7 breast, 3.7% (active); in the assay on HCT-116 colon, 22%; in the assay with KM12 colon, 12.7%.
In the case of `Cc1cc(N/N=C/c2nc(-c3ccc(Br)cc3)oc2C)c2cc(Br)ccc2n1`, the growth in the assay on SR leukemia was 2.16% (active); in the assay on RPMI-8226 leukemia it was -9.38% (active); in the assay with OVCAR-8 ovarian, 12%; with OVCAR-5 ovarian it was 95.6%; with OVCAR-4 ovarian, -83.5% (active); with SK-OV-3 ovarian, 105%. In addition, the growth is 78.8% with IGROV1 ovarian; -13.4% (active) in the assay on OVCAR-3 ovarian; 85.5% in the assay on HS 578T breast; 35% with NCI/ADR-RES ovarian; 89.8% in the assay with T-47D breast; 93.1% with BT-549 breast. Further, the growth in the assay with MDA-MB-435 melanoma was -11.2% (active); in the assay with SW-620 colon, -46.5% (active); in the assay on MCF7 breast, -78.7% (active); in the assay on HCT-116 colon, 16.1%; in the assay on HCC-2998 colon, 94.7%; with KM12 colon, 60.2%.
Take `COc1cc(C2NN=C3c4ccccc4CCC32)cc(OC)c1OC` (configuration not stated): the growth in the assay with SR leukemia is 61.1%; in the assay with RPMI-8226 leukemia, 5.35% (active); in the assay on OVCAR-8 ovarian it was 70.3%; in the assay on OVCAR-5 ovarian, 95.8%; in the assay on OVCAR-4 ovarian it was 71.1%; in the assay with SK-OV-3 ovarian, 69%. Moreover, the growth with IGROV1 ovarian is 26.1%; in the assay with OVCAR-3 ovarian, 71.2%; in the assay on HS 578T breast it was 71.4%; with NCI/ADR-RES ovarian, 79.4%; with T-47D breast, 39.3%; in the assay with BT-549 breast, 103%. Besides, the growth is 96.9% in the assay with MDA-MB-435 melanoma; 93.9% in the assay with SW-620 colon; 42.7% in the assay with MCF7 breast; 74.8% in the assay on HCT-116 colon; 80.4% in the assay with KM12 colon.
In the case of `CC(=O)OC[C@]12CC[C@H]3[C@@H](C[C@H]4O[C@]45CC=CC(=O)[C@]35C)[C@]1(O)CC[C@@]2(O)[C@@](C)(O)C1CC(C)=C(C)C(=O)O1` (some centres not stated), the growth with SR leukemia is 10.4%; in the assay on RPMI-8226 leukemia, -19.6% (active); with OVCAR-8 ovarian, 7.69% (active); in the assay with OVCAR-5 ovarian it was -24.1% (active); with OVCAR-4 ovarian, 19.8%; in the assay with SK-OV-3 ovarian it was -13.1% (active). Moreover, the growth in the assay with IGROV1 ovarian was -55.1% (active); in the assay on OVCAR-3 ovarian it was -23.7% (active); in the assay with HS 578T breast, -1.18% (active); in the assay with NCI/ADR-RES ovarian it was 38.9%; in the assay on T-47D breast, -23.2% (active); with BT-549 breast, -12.2% (active). Further, the growth in the assay on MDA-MB-435 melanoma was -77.4% (active); in the assay on SW-620 colon it was -32.1% (active); in the assay with MCF7 breast, -27% (active); with HCT-116 colon, -29.3% (active); with KM12 colon, -70.8% (active).
Regarding `Nc1cccc(Cl)c1N`, the growth is 92.5% in the assay with SR leukemia; 69.3% in the assay with RPMI-8226 leukemia; 105% in the assay on OVCAR-8 ovarian; 108% in the assay with OVCAR-5 ovarian; 94.4% in the assay on OVCAR-4 ovarian; 94.3% in the assay with SK-OV-3 ovarian. For the same compound, the growth in the assay with IGROV1 ovarian is 88%; in the assay with OVCAR-3 ovarian it was 109%; in the assay with HS 578T breast it was 98.9%; in the assay on NCI/ADR-RES ovarian, 102%; with T-47D breast, 54.6%; in the assay on BT-549 breast it was 97.6%. The growth is 106% with MDA-MB-435 melanoma; 101% in the assay on SW-620 colon; 39.6% in the assay on MCF7 breast; 100% in the assay on HCT-116 colon; 84.2% in the assay with HCC-2998 colon; 99.5% with KM12 colon.
For `Cc1nn(-c2ccc([N+](=O)[O-])cc2)c2ncnc(NCCc3ccccc3)c12`, the growth is 62.3% in the assay with SR leukemia; 96.9% in the assay on RPMI-8226 leukemia; 98.4% in the assay with OVCAR-8 ovarian; 101% in the assay on OVCAR-5 ovarian; 109% in the assay on OVCAR-4 ovarian; 101% with SK-OV-3 ovarian. The growth is 99.2% in the assay with IGROV1 ovarian; 112% with OVCAR-3 ovarian; 101% in the assay with HS 578T breast; 102% in the assay with NCI/ADR-RES ovarian; 93% in the assay on T-47D breast; 114% in the assay on BT-549 breast. Also, the growth in the assay with MDA-MB-435 melanoma was 94.9%; in the assay on SW-620 colon, 99.4%; in the assay on MCF7 breast, 93.1%; in the assay with HCT-116 colon it was 92.5%; with HCC-2998 colon it was 101%; with KM12 colon it was 96.1%.
`C=C1C(=O)O[C@H]2[C@H]1CC/C(Cn1cc(CNC(=O)c3cc4ccccc4[nH]3)nn1)=C\CC[C@@]1(C)O[C@@H]21`: the growth in the assay on SR leukemia is 4.37% (active); with RPMI-8226 leukemia it was -11.5% (active); in the assay with OVCAR-8 ovarian, 44.8%; in the assay with OVCAR-5 ovarian, 110%; with OVCAR-4 ovarian it was 83%; with SK-OV-3 ovarian, 106%. The growth was 71% with IGROV1 ovarian; 3.43% (active) in the assay with OVCAR-3 ovarian; 99.9% in the assay with HS 578T breast; 101% in the assay on NCI/ADR-RES ovarian; 48.7% with T-47D breast; 87.9% in the assay with BT-549 breast. Also, the growth in the assay with MDA-MB-435 melanoma was 26.5%; in the assay with SW-620 colon it was -32.5% (active); in the assay on MCF7 breast, 9.93% (active); in the assay on HCT-116 colon, 4.22% (active); in the assay on HCC-2998 colon, 96%; in the assay on KM12 colon, 68.9%.
As for `C=C[C@@H]1C[C@H](O)Cc2c(C)cc(C)cc2N1`, the growth is 82.8% in the assay with SR leukemia; 84.7% in the assay with RPMI-8226 leukemia; 98.5% in the assay on OVCAR-8 ovarian; 89.3% in the assay with OVCAR-5 ovarian; 108% in the assay on OVCAR-4 ovarian; 106% with SK-OV-3 ovarian. In addition, the growth in the assay on IGROV1 ovarian is 109%; with OVCAR-3 ovarian, 112%; in the assay on HS 578T breast it was 99.9%; in the assay on NCI/ADR-RES ovarian it was 97.1%; in the assay on T-47D breast it was 103%; in the assay with BT-549 breast it was 96.4%. Besides, the growth with MDA-MB-435 melanoma is 99.3%; with SW-620 colon, 99.9%; with MCF7 breast it was 93.1%; in the assay with HCT-116 colon, 99.9%; in the assay on KM12 colon it was 105%.
